A selection: hits, their analogues and other compounds. The true share with any hit is near 12%.
G9a block – inhibitors of human histone lysine methyltransferase G9a | 350,000 compounds, 8.8% hits | AID 504332 | Q96KQ7 | Potency, µM (titrated, usually from 102 µM), usual class: inhibitors | G9a H3K9 monomethylation, AlphaScreen, 2 h; further: nearly all actives have a fitted effect of over 75% in size
Target sequence (Q96KQ7 913-1193 limits assumed): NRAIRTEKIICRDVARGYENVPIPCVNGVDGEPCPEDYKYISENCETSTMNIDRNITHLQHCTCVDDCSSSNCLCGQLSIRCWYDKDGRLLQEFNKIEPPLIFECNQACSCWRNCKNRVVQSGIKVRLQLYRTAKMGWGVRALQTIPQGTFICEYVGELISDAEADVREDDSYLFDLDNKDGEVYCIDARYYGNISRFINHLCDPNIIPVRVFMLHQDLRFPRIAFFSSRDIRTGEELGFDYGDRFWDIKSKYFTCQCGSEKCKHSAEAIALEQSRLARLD
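G9a (20 nM) preincubated 15 min RT with compounds, then 500 nM biotinylated H3K9 peptide and 20 uM SAM added; 2 h RT reaction. Monomethyl-H3K9 product detected by AlphaScreen with anti-H3K9me1 antibody, streptavidin donor and anti-rabbit IgG acceptor beads.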
HP1b chromo inh – blocks HP1-beta chromodomain binding to methylated histone tails | P83916 | AlphaScreen HP1-beta / biotin-H3K9me3 peptide binding | Potency, µM (highest dose often 114 µM), most hits filed as inhibitors | 390,000 compounds, 0.56% hits | AID 540317; further: nearly all actives have a fitted effect of over 70% in size
Target sequence (P83916 whole entry, looked up): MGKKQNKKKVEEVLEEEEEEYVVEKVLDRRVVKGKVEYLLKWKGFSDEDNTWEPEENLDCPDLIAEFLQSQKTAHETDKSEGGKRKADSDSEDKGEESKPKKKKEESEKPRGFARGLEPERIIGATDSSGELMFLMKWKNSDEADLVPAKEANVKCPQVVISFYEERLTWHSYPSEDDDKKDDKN
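HP1-beta protein (50 nM final) preincubated 30 min at room temperature with biotinylated H3(1-18)K9me3 peptide (50 nM) in PBS pH 7.4, 0.01% Tween-20, then compound added for 30 min. AlphaScreen streptavidin donor/nickel chelate acceptor beads (10 ug/mL final), 30 min dark, luminescence read.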
BAZ2B block – inhibitors of human BAZ2B bromodomain | AlphaScreen BAZ2B-H3K14Ac peptide displacement | Potency, µM (titrated, usually from 114 µM), most hits filed as inhibitors | 360,000 compounds, 4.4% hits; further: nearly all actives have a fitted effect of over 60% in size
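In this displacement format the biotinylated H3(5-23) peptide acetylated at Lys14 serves as ligand at 50 nM, with BAZ2B at 50 nM in PBS pH 7.4 containing 0.01% Tween-20. Donor and acceptor beads are 10 ug/mL final.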
JMJD2A Tudor inh – blocks the human JMJD2A Tudor domain; O75164; AlphaScreen JMJD2A-Tudor / H3K4me3 peptide binding; Potency, µM (top dose mostly 114 µM), actives largely listed as inhibitors; 390,000 compounds, 4.4% hits; AID 504339; further: nearly all actives have a fitted effect of over 50% in size
Sfp PPTase inh – Sfp phosphopantetheinyl transferase inhibition; Q9F4F7; Biochemical Sfp PPTase activity, qHTS; Potency, µM, actives largely listed as inhibitors; 310,000 compounds, 3.5% hits;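 further: the enzyme is Sfp with the accession as filed and its product quenches rhodamine fluorescence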
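Fluorescence-quenching assay: 15 nM Sfp-PPTase preincubated 15 min at room temperature with compound, then 5 uM rhodamine-CoA and 12.5 uM BHQ-2-labelled YbbR peptide added. Fluorescence (ex 525/em 598 nm) read at start and after 30 min; difference gives rate.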
PLK1 PBD block – PLK1 (human) polo-box domain binding inhibition; 360,000 compounds, 2.8% hits; Potency, µM, hits mostly inhibitors; AID 720504; Plk1 PBD binding of FITC phosphopeptide, fluorescence polarization; further: series mostly up to about 57 µM; nearly all actives have a fitted effect of over 65% in size
A number is an active result; - = inactive; ? = inconclusive; . = no result shown; ! = a repeat was not active; [ ] = dose if it differs, or a comment. The call rests on the fitted dose curve; in most records, active means well fitted curve in the direction sought with a large enough effect; inconclusive means small, poorly fitted or top-dose-only effect, or another doubt; inactive means no such curve, though single readings can be large; an effect the other way counts as inactive or inconclusive.

SMILES | G9a block | HP1b chromo inh | BAZ2B block | JMJD2A Tudor inh | Sfp PPTase inh | PLK1 PBD block
CCC(C)N(CCNC(=O)CC1Oc2ccccc2NC1=O)C1CCCCC1 (centres undefined) | 50µM | - | - | - | - | -
O=C(c1ccc(-n2c(SCc3cccc(F)c3)nc3ccccc3c2=O)cc1)N1CCOCC1 | - | - | - | 40µM | - | 27µM
C[C@H](CO)N1C[C@H](C)[C@@H](CN(C)S(=O)(=O)c2ccc(-c3ccccc3)cc2)OCc2cn(nn2)CCCC1=O | . | . | . | . | . | -
COc1ccc(N2C(N)=C(C#N)C(c3cc(CN4CCOCC4)cs3)C3=C2CCCC3=O)cc1 (centres undefined) | - | - | - | - | . | .
Cc1ccc(C)c(CNS(=O)(=O)c2c(C(=O)N3CCCC3)c(C)n(C)c2C)c1 | - | - | - | - | - | -
COc1ccc(N(C(C)C(=O)NC2CCCCCC2)S(C)(=O)=O)cc1 (centres undefined) | -[12.7 µM] | - | - | - | - | -
CN1C(=O)/C(=C/c2cn(CC(=O)NCc3ccco3)c3ccccc23)NC1=S | . | . | ? | . | 7.08µM | .
CC(C)n1cc(/C=N/NC(=O)COc2cccc3cccnc23)c2ccccc21 | 44.7µM | - | - | - | ? | -
CCOc1ccc(S(=O)(=O)N2CCOCC2)cc1NS(=O)(=O)c1ccc(OC)c([N+](=O)[O-])c1 | - | - | - | - | . | -
Cc1cc(C)n2nc(SCC(=O)Nc3c(C)n(C)n(-c4ccccc4)c3=O)nc2n1 | 45µM | - | ? | - | - | -
CCOc1cccc2cc(-c3nc4sc5c(c4c(=O)[nH]3)CCC(C)C5)c(=O)oc12 (centres undefined) | - | - | - | - | . | .
Cc1ccc(Sc2ccc(N3CCCC(C(=O)Nc4ccc(Br)cc4)C3)nn2)cc1 (centres undefined) | - | - | - | - | . | .
S=c1[nH]nc(CN2CCCCC2)n1Cc1ccccc1 | 22µM | - | - | 13µM | - | -
CCN(CC)S(=O)(=O)c1cc(NC(=O)C2CCN(c3ncnc4sc(C)c(C)c34)CC2)ccc1Cl | 45µM | - | - | - | . | -
COc1cc(-c2nc(-c3ccccn3)no2)cc(OC)c1OC | - | - | - | - | - | -
CN(C(=O)/C=C/c1ccco1)c1ccccc1C(=O)O | 25µM | - | ? | - | 50µM | -
N#CC1=C(Nc2ccccc2)SC=C(c2ccccc2)N=C1N1CCOCC1 | 50.1µM | - | - | - | - | -
CCC(C)(C)n1nnnc1C(c1ccccc1F)N1CCN(C(=O)c2ccco2)CC1 (centres undefined) | ? | - | - | - | - | -
CC1CN(C(=O)CSc2nnc3c(Cl)cc(Cl)cn23)CC(C)O1 (centres undefined) | 79µM | - | - | - | - | -
Cc1ccccc1N1CCN(Cc2cccc(C(=O)O)c2)CC1 | - | - | - | - | - | -
NC(=O)c1cc[n+](CC2=C(C(=O)O)N3C(=O)[C@@H](NC(=O)[C@@H](c4ccccc4)S(=O)(=O)[O-])[C@H]3SC2)cc1 | 3.77µM | . | . | . | . | .
O=C(COc1cccnc1[N+](=O)[O-])Nc1c(Cl)cccc1Cl | . | - | . | - | . | -
COc1ccc(NC2c3ccccc3C(=O)N2Cc2ccc3c(c2)OCO3)cc1 (centres undefined) | 44.7µM | ? | 50.1µM | 39.8µM | - | -
Cc1ccc2nc(NC(=O)CCCc3nc4ccccc4s3)sc2c1 | ? | - | - | - | - | ?
CCC(CO)Oc1cc(NC(=O)c2cccc(Cl)c2)c2ncn(C(C)C)c2c1 (centres undefined) | -[0.501 µM] | - | 79.4µM | ? | . | -
SMILES | G9a block | HP1b chromo inh | BAZ2B block | JMJD2A Tudor inh | Sfp PPTase inh | PLK1 PBD block
Cc1cccc(-n2c(-c3csc(C(C)C)c3)n[nH]c2=S)c1 | ? | - | - | ? | - | ?
C=CCOc1c(Cl)cc(C(=S)N2CCCC2)cc1OCC | - | - | - | - | - | -
O=S(=O)(c1ccccc1)N1CCN(c2nc(-c3cccnc3)nc3ccccc23)CC1 | -[0.501 µM] | - | 50µM | - | . | -
CC(C)Cn1c(-c2csc3c2CCCC3)n[nH]c1=S | 8.9µM | - | ? | 79µM | ? | -
CCOC(=O)c1[nH]cnc1C(=O)N[C@@H](C)c1ccccc1 | -[0.501 µM] | - | 56µM | - | . | -
CCOC(=O)CCCCC1C(CCCC(=O)OCC)C=NN1C (centres undefined) | . | - | . | - | . | -
O=S(=O)(c1ccc(S(=O)(=O)N2CCCC2)cc1)N1CCCCC1 | - | - | - | - | - | -
